Results as given in PMC7862700, “An all-to-all approach to the identification of sequence-specific readers for epigenetic DNA modifications on cytosine”.

How the values were obtained:
Assay in all cases: DAPPL (digital affinity profiling via proximity ligation, sequencing); 10 mM Tris-HCl pH 7.5, 50 mM NaCl, 1 mM DTT, 4% glycerol, room temperature, 30 min; GST-TFs on glutathione beads, 16-mer random dsDNA library, 0.1% formaldehyde crosslink after washing; high values mean tight binding
Conditions in all cases: protein: recombinant; tags: N-terminal GST; dsDNA, one strand shown
FLI1 = molecular target: T1, FLI1 (Homo sapiens, UniProt Q01543 1-452)
T1 sequence: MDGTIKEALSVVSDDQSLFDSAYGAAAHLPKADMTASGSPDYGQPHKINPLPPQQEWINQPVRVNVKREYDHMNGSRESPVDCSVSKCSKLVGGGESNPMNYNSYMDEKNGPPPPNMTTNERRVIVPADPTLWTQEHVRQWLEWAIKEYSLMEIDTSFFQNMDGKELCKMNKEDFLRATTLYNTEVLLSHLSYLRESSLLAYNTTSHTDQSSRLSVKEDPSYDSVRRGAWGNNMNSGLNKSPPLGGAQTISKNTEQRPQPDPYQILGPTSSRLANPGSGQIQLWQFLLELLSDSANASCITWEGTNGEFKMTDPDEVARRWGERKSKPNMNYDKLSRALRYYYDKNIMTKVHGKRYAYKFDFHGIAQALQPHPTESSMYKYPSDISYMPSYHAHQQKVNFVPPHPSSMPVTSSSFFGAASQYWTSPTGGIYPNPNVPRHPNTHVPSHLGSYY
How it was run: (§1)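 Sequencing on an Illumina NextSeq500 followed washing, crosslinking with 0.1% formaldehyde, proximity ligation (BsaI/T4 ligase, 1 h, 37 °C) and PCR amplification of pools that had been incubated for 30 min at room temperature with 200 nmole of a random double-stranded 16-mer DNA library in Tris/NaCl/DTT/glycerol buffer. Each pool held DNA-barcoded human transcription factors, expressed in yeast as GST fusions and captured on glutathione beads, plus a tag-only sample. Binding signal is a hexamer's read frequency for a factor divided by its frequency in the tag-only sample.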

ELK1 = molecular target: T2, ELK1 (Homo sapiens, UniProt P19419 1-428)
T2 sequence: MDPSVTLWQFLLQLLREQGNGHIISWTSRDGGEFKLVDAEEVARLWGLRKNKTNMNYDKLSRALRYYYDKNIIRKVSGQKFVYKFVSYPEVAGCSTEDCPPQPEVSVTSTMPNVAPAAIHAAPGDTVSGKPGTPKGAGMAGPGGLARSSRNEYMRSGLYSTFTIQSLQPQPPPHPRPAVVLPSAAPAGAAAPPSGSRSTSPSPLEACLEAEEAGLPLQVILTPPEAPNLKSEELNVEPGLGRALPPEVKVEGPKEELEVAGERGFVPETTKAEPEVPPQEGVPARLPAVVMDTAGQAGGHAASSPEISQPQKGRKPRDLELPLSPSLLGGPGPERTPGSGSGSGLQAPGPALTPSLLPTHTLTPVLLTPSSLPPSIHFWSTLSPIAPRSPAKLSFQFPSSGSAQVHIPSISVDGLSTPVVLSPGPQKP
How it was run: as §1

GABPA = molecular target: T3, GABPA (Homo sapiens, UniProt Q06546 1-454)
T3 sequence: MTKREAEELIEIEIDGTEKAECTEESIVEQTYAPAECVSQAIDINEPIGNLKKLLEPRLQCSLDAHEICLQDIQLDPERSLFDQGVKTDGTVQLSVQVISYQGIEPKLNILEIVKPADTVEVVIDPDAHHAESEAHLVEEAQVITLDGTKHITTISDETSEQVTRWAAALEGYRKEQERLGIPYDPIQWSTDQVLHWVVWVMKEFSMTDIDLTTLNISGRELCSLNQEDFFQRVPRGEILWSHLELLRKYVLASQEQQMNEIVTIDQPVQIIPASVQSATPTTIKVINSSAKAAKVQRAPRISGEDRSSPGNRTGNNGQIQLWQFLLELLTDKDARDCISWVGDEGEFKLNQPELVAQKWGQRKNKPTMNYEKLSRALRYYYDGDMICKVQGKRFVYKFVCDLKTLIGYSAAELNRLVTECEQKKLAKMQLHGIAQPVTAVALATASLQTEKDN
How it was run: as §1

ERG = molecular target: T4, ERG (Homo sapiens, UniProt P11308 1-479)
T4 sequence: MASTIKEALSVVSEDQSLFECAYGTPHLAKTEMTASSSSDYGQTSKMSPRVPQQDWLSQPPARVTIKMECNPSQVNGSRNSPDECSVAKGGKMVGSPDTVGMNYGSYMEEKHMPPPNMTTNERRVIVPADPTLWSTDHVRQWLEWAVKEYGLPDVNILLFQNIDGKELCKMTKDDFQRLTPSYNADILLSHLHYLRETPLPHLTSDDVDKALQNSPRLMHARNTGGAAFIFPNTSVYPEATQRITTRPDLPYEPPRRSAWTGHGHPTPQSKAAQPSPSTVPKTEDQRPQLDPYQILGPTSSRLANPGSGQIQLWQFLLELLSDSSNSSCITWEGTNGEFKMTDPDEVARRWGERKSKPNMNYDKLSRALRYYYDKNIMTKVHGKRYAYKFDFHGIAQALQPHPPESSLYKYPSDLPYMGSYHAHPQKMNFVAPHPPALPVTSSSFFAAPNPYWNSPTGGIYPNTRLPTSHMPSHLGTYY
How it was run: as §1

ELF1 = ELF1 (Homo sapiens, UniProt P32519 1-619)
How it was run: as §1

EHF = molecular target: T5, EHF (Homo sapiens, UniProt Q9NZC4 1-300)
T5 sequence: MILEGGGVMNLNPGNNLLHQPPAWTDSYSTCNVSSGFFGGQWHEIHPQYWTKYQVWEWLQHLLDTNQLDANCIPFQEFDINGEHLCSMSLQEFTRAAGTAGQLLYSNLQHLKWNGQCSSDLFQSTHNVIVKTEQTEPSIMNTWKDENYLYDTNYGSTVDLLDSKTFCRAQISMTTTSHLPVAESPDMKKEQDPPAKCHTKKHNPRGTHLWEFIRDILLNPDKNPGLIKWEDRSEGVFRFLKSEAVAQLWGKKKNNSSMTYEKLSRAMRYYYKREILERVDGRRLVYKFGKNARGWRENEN
How it was run: as §1

SPI1 = SPI1 (Homo sapiens, UniProt P17947 1-270)
How it was run: as §1

SPIB = SPIB (Homo sapiens, UniProt Q01892 1-262)
How it was run: as §1

ELK3 = molecular target: T6, ELK3 (Homo sapiens, UniProt P41970 1-407)
T6 sequence: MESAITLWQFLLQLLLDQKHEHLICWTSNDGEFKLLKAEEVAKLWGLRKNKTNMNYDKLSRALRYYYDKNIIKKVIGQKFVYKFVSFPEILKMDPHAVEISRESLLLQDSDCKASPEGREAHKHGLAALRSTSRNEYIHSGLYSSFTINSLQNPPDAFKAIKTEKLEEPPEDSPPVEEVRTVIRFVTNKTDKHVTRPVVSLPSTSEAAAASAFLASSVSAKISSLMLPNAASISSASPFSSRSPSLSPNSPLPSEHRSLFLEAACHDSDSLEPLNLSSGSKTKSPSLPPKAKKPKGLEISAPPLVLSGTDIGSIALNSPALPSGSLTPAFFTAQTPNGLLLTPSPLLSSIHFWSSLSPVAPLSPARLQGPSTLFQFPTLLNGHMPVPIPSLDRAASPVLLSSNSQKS
How it was run: as §1

Chain of SPIB (Q01892 whole entry): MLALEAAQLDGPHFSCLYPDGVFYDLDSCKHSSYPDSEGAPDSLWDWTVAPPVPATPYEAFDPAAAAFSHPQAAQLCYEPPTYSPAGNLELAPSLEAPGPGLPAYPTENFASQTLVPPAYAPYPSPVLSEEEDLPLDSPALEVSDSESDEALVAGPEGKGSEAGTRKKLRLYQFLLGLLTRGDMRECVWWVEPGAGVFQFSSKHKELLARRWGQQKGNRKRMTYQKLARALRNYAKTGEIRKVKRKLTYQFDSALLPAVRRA
Chain of ELF1 (P32519 whole entry): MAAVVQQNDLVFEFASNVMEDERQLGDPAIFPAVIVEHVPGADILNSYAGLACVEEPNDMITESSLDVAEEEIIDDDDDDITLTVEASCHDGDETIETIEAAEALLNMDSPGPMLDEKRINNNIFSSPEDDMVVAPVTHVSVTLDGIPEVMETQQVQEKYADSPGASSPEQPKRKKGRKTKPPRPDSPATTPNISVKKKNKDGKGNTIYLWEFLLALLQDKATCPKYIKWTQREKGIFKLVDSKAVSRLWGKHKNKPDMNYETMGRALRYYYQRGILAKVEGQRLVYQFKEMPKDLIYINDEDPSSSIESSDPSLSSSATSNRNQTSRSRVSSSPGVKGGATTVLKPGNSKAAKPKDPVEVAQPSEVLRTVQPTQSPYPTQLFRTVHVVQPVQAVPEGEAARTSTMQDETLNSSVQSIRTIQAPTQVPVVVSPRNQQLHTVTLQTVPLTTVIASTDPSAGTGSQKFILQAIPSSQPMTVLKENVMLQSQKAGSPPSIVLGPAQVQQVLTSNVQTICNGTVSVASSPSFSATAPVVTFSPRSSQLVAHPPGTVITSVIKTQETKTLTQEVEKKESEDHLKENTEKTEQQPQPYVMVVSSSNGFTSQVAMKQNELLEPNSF

Sequence | binding signal (FLI1) | binding signal (ELK1) | binding signal (GABPA) | binding signal (ERG) | binding signal (ELF1) | binding signal (EHF) | binding signal (SPI1) | binding signal (SPIB) | binding signal (ELK3)
TCATTT | 1.36 fold enrichment (6-mer frequency, TF over GST control) | 1.33 fold enrichment (6-mer frequency, TF over GST control) | 1.19 fold enrichment (6-mer frequency, TF over GST control) | 1.35 fold enrichment (6-mer frequency, TF over GST control) | 1.25 fold enrichment (6-mer frequency, TF over GST control) | 1.36 fold enrichment (6-mer frequency, TF over GST control) | 1.5 fold enrichment (6-mer frequency, TF over GST control) | 1.34 fold enrichment (6-mer frequency, TF over GST control) | 1.16 fold enrichment (6-mer frequency, TF over GST control)
ATTTTA | 1.32 fold enrichment (6-mer frequency, TF over GST control) | 1.16 fold enrichment (6-mer frequency, TF over GST control) | 1.3 fold enrichment (6-mer frequency, TF over GST control) | 1.29 fold enrichment (6-mer frequency, TF over GST control) | 1.29 fold enrichment (6-mer frequency, TF over GST control) | 1.32 fold enrichment (6-mer frequency, TF over GST control) | 1.34 fold enrichment (6-mer frequency, TF over GST control) | 1.35 fold enrichment (6-mer frequency, TF over GST control) | 1.31 fold enrichment (6-mer frequency, TF over GST control)
CATCCT | 1.68 fold enrichment (6-mer frequency, TF over GST control) | 1.65 fold enrichment (6-mer frequency, TF over GST control) | 1.51 fold enrichment (6-mer frequency, TF over GST control) | 1.75 fold enrichment (6-mer frequency, TF over GST control) | 1.64 fold enrichment (6-mer frequency, TF over GST control) | 1.62 fold enrichment (6-mer frequency, TF over GST control) | 1.59 fold enrichment (6-mer frequency, TF over GST control) | 1.7 fold enrichment (6-mer frequency, TF over GST control) | 1.68 fold enrichment (6-mer frequency, TF over GST control)
TTTATA | 1.32 fold enrichment (6-mer frequency, TF over GST control) | 1.27 fold enrichment (6-mer frequency, TF over GST control) | 1.36 fold enrichment (6-mer frequency, TF over GST control) | 1.29 fold enrichment (6-mer frequency, TF over GST control) | 1.23 fold enrichment (6-mer frequency, TF over GST control) | 1.4 fold enrichment (6-mer frequency, TF over GST control) | 1.34 fold enrichment (6-mer frequency, TF over GST control) | 1.33 fold enrichment (6-mer frequency, TF over GST control) | 1.28 fold enrichment (6-mer frequency, TF over GST control)
CCTTAG | 1.3 fold enrichment (6-mer frequency, TF over GST control) | 1.3 fold enrichment (6-mer frequency, TF over GST control) | 1.18 fold enrichment (6-mer frequency, TF over GST control) | 1.24 fold enrichment (6-mer frequency, TF over GST control) | 1.27 fold enrichment (6-mer frequency, TF over GST control) | 1.3 fold enrichment (6-mer frequency, TF over GST control) | 1.21 fold enrichment (6-mer frequency, TF over GST control) | 1.34 fold enrichment (6-mer frequency, TF over GST control) | 1.23 fold enrichment (6-mer frequency, TF over GST control)
ACTACC | 1.61 fold enrichment (6-mer frequency, TF over GST control) | 1.72 fold enrichment (6-mer frequency, TF over GST control) | 1.67 fold enrichment (6-mer frequency, TF over GST control) | 1.63 fold enrichment (6-mer frequency, TF over GST control) | 1.71 fold enrichment (6-mer frequency, TF over GST control) | 1.51 fold enrichment (6-mer frequency, TF over GST control) | 1.69 fold enrichment (6-mer frequency, TF over GST control) | 1.69 fold enrichment (6-mer frequency, TF over GST control) | 1.63 fold enrichment (6-mer frequency, TF over GST control)
TAGTTA | 1.19 fold enrichment (6-mer frequency, TF over GST control) | 1.2 fold enrichment (6-mer frequency, TF over GST control) | 1.2 fold enrichment (6-mer frequency, TF over GST control) | 1.12 fold enrichment (6-mer frequency, TF over GST control) | 1.11 fold enrichment (6-mer frequency, TF over GST control) | 1.12 fold enrichment (6-mer frequency, TF over GST control) | 1.09 fold enrichment (6-mer frequency, TF over GST control) | 1.19 fold enrichment (6-mer frequency, TF over GST control) | 1.12 fold enrichment (6-mer frequency, TF over GST control)
